Screening data as filed in PubChem.
Only some compounds are listed: those with a hit (about 8.7% of all), similar ones and a draw of the others.
PostGolgi yeast = growth inhibition of a yeast mutant, post-Golgi transport screen. inhibition, % at 10 µM. post-Golgi transport phenotypic cell assay. 0.9% of 98,000 active;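 further: yeast cells grown in 1536-well plates; yeast grown about 18 h at 30C before absorbance read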
Smad3 inh = blocks human Smad3 binding to FoxH1 peptide; P84022; TR-FRET Smad3/Dy647-FoxH1 peptide binding, europium anti-His; inhibition, % at 25 µM; AID 630; 0.29% of 88,000 active;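 active means compounds that reduce the energy-transfer binding signal between the protein and its labelled peptide by more than half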;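 further: 0% = Smad3 plus labelled peptide maximal FRET and 100% = peptide-only background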
Cav32 inh = blocks human Cav3.2 T-type calcium channel; O95180; Cav3.2-expressing cells, Fluo-4 calcium fluorescence FDSS; stronger effect = lower value; B-score at 10 µM; 4% of 100,000 active; AID 449739;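 active means single-dose well whose peak fluorescence ratio is a statistical outlier from its plate by either plate-standardised score or position-corrected B-score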
hDAT+cocaine = changed human dopamine transporter uptake under cocaine IC80; B-score at 10 µM; 1.3% of 110,000 active; LLC-PK1 hDAT cells, [14C]-dopamine uptake with cocaine IC80; actives deviate in either direction;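 active means Z score or B-score, a plate-position-corrected score, falls beyond the plate's 99.7% confidence bounds, in either direction; inactive means both scores lie inside the 99.7% bounds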;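 further: scored against the spread of the other compound wells on the same plate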
PostGolgi ctrl = yeast control strain growth, post-Golgi counter-screen; inhibition, % at 10 µM; AID 738; 5% of 98,000 active; efflux-deficient yeast background strain, growth absorbance A615, 16 h
TNAP act DEA = activators of human TNAP at intermediate phosphate acceptor; P05186; activation factor at 20 µM; 64,000 tested, under 10 active; purified TNAP, CDP-star luminescence, 100 mM DEA, 30 min; stronger effect = higher value; scale: 0 levamisole-inhibited, 1 vehicle-only enzyme;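 active means activation factor of at least 2 at 20 µM, relative to controls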
Target sequence (P05186 whole entry, looked up): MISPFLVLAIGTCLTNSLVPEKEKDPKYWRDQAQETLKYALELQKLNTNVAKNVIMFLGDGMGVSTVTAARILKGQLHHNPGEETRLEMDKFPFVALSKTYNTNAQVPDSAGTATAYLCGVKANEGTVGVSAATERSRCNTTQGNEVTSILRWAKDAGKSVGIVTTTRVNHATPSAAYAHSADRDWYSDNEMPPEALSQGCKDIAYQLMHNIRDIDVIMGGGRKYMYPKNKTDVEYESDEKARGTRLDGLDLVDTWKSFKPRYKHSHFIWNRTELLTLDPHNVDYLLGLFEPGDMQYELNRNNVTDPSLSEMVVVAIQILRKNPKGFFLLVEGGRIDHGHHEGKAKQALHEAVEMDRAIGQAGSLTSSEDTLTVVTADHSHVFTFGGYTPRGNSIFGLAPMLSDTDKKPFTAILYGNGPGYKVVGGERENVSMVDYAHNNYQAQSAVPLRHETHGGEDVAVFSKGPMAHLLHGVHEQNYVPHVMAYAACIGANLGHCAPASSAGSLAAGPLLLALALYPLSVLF
Numbers without * were called inactive; . = no result given. Unless noted, no stated cut-off is given here; in the data, active means inhibition above about 30%; inactive means the rest.

SMILES	PostGolgi yeast	Smad3 inh	Cav32 inh	hDAT+cocaine	PostGolgi ctrl	TNAP act DEA
COc1cccc(Cn2c(C3CC3)nc3ccc(NC(=O)c4ccco4)cc3c2=O)c1	3	-3	-1.6	.	31*	0.9
O=C1NC(=Nc2cccc(Cl)c2)SC1Cc1cccc(Cl)c1Cl (stereo not given)	-7	.	0.12	-0.25	48*	.
O=C(O)CSC1CC(=O)N(c2ccc(Cl)cc2)C1=O (stereo not given)	.	7	0.25	-0.65	.	0.9
c1ccc(-c2nc3ccccn3c2NCc2ccc3c(c2)OCO3)cc1	-3	7	-4.2*	.	3	.
CCOc1ccc(-c2nnc(N)o2)cc1	10	10	-0.4	0.39	19	1
O=C(Nc1ccc(CN2CCOCC2)cc1)c1ccc(-c2cc(Cl)ccc2Cl)o1	73*	21	0.42	2.2	65*	.
CCCCCCCCn1c(=O)c(C(=O)OCC)c(O)c2ccccc21	0	2	-7.4*	0.2	7	.
COc1ccc(C(=O)COC(=O)CCN2C(=O)C3C4CC(C(Br)C4Br)C3C2=O)cc1 (stereo not given)	3	.	0.076	-2.3*	28	.
c1cc(N2CCCC2)ccc1C(c1nnnn1C1CCCCC1)N1CCOCC1 (stereo not given)	-7	0	-0.86	-0.31	5	0.9
c1ccc(Cn2c(-c3cccs3)nc3nc4ccccc4nc32)cc1	3	-4	0.29	-1	21	0.8
O=S(=O)(Nc1ccc(Cc2ccncc2)cc1)c1ccc(Cl)c(Cl)c1	107*	.	-0.92	0.64	96*	.
CSc1nc2ccccc2n1CC(=O)Nc1c(C)cccc1C	.	23	-0.44	-0.7	.	.
CCOC(=O)c1oc2ccccc2c1NC(=O)c1ccccc1OC	15	6	-4.7*	0.88	70*	0.8
Cc1ccc(NC(=S)NCCO)c(C)c1	-5	.	-0.12	0.56	11	.
O=C(Cn1cc(C(=O)c2cccs2)c2ccccc21)NCc1ccc2c(c1)OCO2	7	0	-3	-0.52	22	0.9
COC(=O)c1ccc(CSc2nnc(Nc3cccc(OC)c3)s2)o1	-6	3	-0.62	0.095	14	.
O=C(Nc1cccn(Cc2ccccc2)c1=O)NC1CCCCC1	3	2	-1.6	0.93	10	.
N#CCCn1c(=S)[nH]c2ccccc21	-3	.	-0.31	-0.48	-6	.
CC(=O)Oc1ccc(C(=O)Nc2nnc(C)s2)cc1	30*	2	1.3	-0.12	2	1
O=C(NCCNc1ccc([N+](=O)[O-])cc1C(F)(F)F)c1ccccc1F	-3	.	-2.3	0.65	-3	.
CC1CC(C(O)c2ccccn2)C(=O)C(C(O)c2ccccn2)C1 (stereo not given)	.	-1	.	.	.	1
O=S1(=O)Nc2c(ccc3cccnc23)-c2ccccc21	85*	.	1.6	-0.3	72*	0.9
Nc1nc(OCC(F)(F)F)cc(Oc2ccccc2F)n1	1	6	-0.54	0.74	11	0.9
COc1ccc(NC(=O)c2ccco2)cc1NC(=O)c1cccc(OC(C)C)c1	-4	4	-5.6*	2.6	27	0.9
Cc1ccc(C2CC2C(=O)NNC(=S)Nc2cccc(Cl)c2)cc1 (stereo not given)	.	17	.	1.5	.	.
SMILES	PostGolgi yeast	Smad3 inh	Cav32 inh	hDAT+cocaine	PostGolgi ctrl	TNAP act DEA
C[C@H](NC(=O)c1nc[nH]c1C(=O)N[C@@H](C)c1ccccc1)C(=O)OC(C)(C)C	.	.	-0.25	1.5	.	.
CC(=O)SCC(=O)N=c1sc2cc(F)ccc2n1C	1	7	-6.2*	0.011	-1	1
Cn1nc(C(F)(F)F)c(C#N)c1N1CCN(c2ccccc2F)CC1	7	-4	0.027	-2.1	3	.
COc1ccccc1-c1nnc2sc(-c3cc4ccccc4o3)nn12	-7	10	.	.	41*	0.9
O=C(C1CCC1)N1CCC(c2nc3c(nnn3Cc3c(F)cccc3Cl)c(=O)[nH]2)CC1	3	2	1.3	2.8*	-3	0.9
COc1cccc(NC(=O)CSc2nnc(-c3ccoc3C)n2-c2ccccc2)c1	5	0	-6.2*	-0.069	12	.
Cc1c(C(=O)NCC2CCCO2)oc2ccc(S(=O)(=O)N3CCCC3)cc12 (stereo not given)	-2	12	0.93	1	10	0.9
O=C(NCCC1=CCCCC1)C(=O)NCc1ccccc1Cl	1	.	-0.13	-0.91	34*	.
CSc1cccc(NC(=O)/C=C/c2ccccc2)c1	-9	.	-6.3*	0.042	-1	.
Cn1c(=O)c2cc(S(=O)(=O)NC(C(=O)NC3CCCCC3)c3ccccc3)ccc2n(C)c1=O (stereo not given)	1	.	0.98	-0.054	6	.
CC(=O)n1cc([C@@H]2C=C(C(=O)N3CCN(Cc4ccc5c(c4)OCO5)CC3)O[C@H](OCCCCO)C2)c2ccccc21	.	.	0.95	2.1	.	.
O=C(c1cccc(Br)c1)N1CCN(C(=O)N2CCOCC2)CC1	.	0	0.86	-0.17	.	.
COc1ccccc1CNCC(O)(c1ccc(Cl)cc1)c1ccc(Cl)cc1	3	.	-4.5*	0.85	30	.
FC(F)(F)c1nc(SCc2ccc(Cl)cc2)n[nH]1	.	-2	.	.	.	.
COc1ccccc1COC(=O)Nc1c(C)nn(C)c1Cl	5	.	-0.67	-0.73	3	.
Cc1cc(C(=O)CSc2nnc(-c3ccccc3F)o2)c(C)n1Cc1cccs1	1	-1	-4.9*	0.82	29	0.9
FC(F)(F)c1ccc(-n2ccnc2)nc1	-3	0	0.42	-1.7	-5	1
Clc1cccc(-c2nnc(SCc3nc4ccccc4[nH]3)n2Cc2ccco2)c1	-6	-17	-5.4*	1.5	-2	1
COc1cccc(C2CC(c3cccs3)=NN2C(=S)Nc2ccccc2)c1OC (stereo not given)	-1	.	-4.1	1.4	10	.
CC(C)n1c(-c2ccco2)csc1=Nc1cccnc1	-3	6	-5.2*	-0.8	26	0.9
O=C(Nc1ccccc1N1CCN(C(=O)c2ccc(Cl)cc2)CC1)c1ccc2c(c1)OCO2	-5	-1	-1.4	-0.059	20	0.9
CCOC(=O)c1sc(-c2ccccc2)cc1NC(=O)CSc1nnnn1C	9	10	-0.36	0.52	74*	0.9
NC1=N[C@@H](c2ccc(Cl)cc2)N(c2ccc(S(=O)(=O)Nc3ncccn3)cc2)C(N)=N1	.	52*	.	.	.	.
CCN(CC)c1nc(OCCNC(=O)Nc2ccccc2)nc(N(CC)CC)n1	13	0	-10*	1.6	12	.
CCOC(=O)C1=C(C)NC(=O)NC1c1c(C)nn(-c2ccccc2)c1Cl (stereo not given)	-4	2	3	1.1	4	0.9
CCC(CC)C(=O)Nc1c2cnn(-c3ccccc3)c2nc(=O)n1-c1ccccc1	16	2	.	.	4	0.9
